Experimental data reported in PubChem BioAssay (NCI).
About 79,000 compounds went through this panel and 15% of them were active in at least one assay; those are over-represented in the sample as a whole. Calls of active or inactive are those of the source. Cut-off read from the data, not from the text of the source: active = growth inhibition above about 70%; inactive = the rest.

Legend:
[1] = NCI Yeast Anticancer Drug Screen. Data for the rad52 strain (AID 147);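 note: 0% = growth of vehicle-treated control cultures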; conditions: S. cerevisiae rad52 mutant growth inhibition, hits give high values
Procedure, shortened: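 Yeast strain carrying a DNA damage repair alteration was exposed to test compounds. Growth inhibition was measured relative to vehicle-treated controls.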

[2] = NCI Yeast Anticancer Drug Screen. Data for the rad50EPP+ strain (AID 151);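 note: 0% = growth of vehicle-treated control cultures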; conditions: S. cerevisiae rad50 mutant strain, hits give high values
Procedure, shortened: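 Yeast strain carrying rad50 alteration (rad50EPP+) exposed to compounds; growth inhibition measured relative to vehicle-treated controls.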

[3] = NCI Yeast Anticancer Drug Screen. Data for the mgt1 strain (AID 153); conditions: S. cerevisiae mgt1 mutant growth inhibition, hits give high values
Procedure, shortened: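 Yeast mgt1 strain (DNA repair/cell-cycle alteration panel) exposed to compounds; growth inhibition measured relative to vehicle-treated controls.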

[4] = NCI Yeast Anticancer Drug Screen. Data for the rad50 strain (AID 155);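 note: 0% = growth of vehicle-only cultures of the same strain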; conditions: S. cerevisiae rad50 strain growth inhibition, hits give high values
Procedure, shortened: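 Genetically altered yeast (DNA repair pathway); compound treatment; growth inhibition vs vehicle ctrl.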

[5] = NCI Yeast Anticancer Drug Screen. Data for the mec2-1 strain (AID 157); conditions: S. cerevisiae mec2-1 strain, hits give high values
Procedure, shortened: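 mec2-1 yeast strain, carrying an alteration in DNA damage repair or cell cycle control, was exposed to compounds; growth inhibition was measured relative to vehicle-treated controls.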

[6] = NCI Yeast Anticancer Drug Screen. Data for the rad14 strain (AID 159);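 note: 0% = growth of vehicle-treated control cultures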; conditions: S. cerevisiae rad14 strain growth inhibition, hits give high values
Procedure, shortened: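 Test compounds were applied to a repair-deficient yeast strain. Its growth was then compared with that of cultures given vehicle alone, and inhibition was expressed relative to those controls.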

[7] = NCI Yeast Anticancer Drug Screen. Data for the sgs1 mgt1 strain (AID 161);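 note: 0% = growth of cultures given vehicle only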; conditions: S. cerevisiae sgs1 mgt1 strain, hits give high values
Procedure, shortened: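 Growth of a repair-deficient yeast mutant was monitored after compound treatment and expressed as inhibition relative to vehicle-treated cultures.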

[8] = NCI Yeast Anticancer Drug Screen. Data for the CLN2oe strain (AID 163);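 note: 0% = growth of vehicle-only control cultures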; conditions: S. cerevisiae CLN2oe strain, hits give high values
Procedure, shortened: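 Yeast cells carrying a defined cell-cycle control alteration were exposed to test compounds. Growth inhibition was scored against vehicle-treated control cultures.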

[9] = NCI Yeast Anticancer Drug Screen. Data for the cln2 rad14 strain (AID 165);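 note: 0% = growth equal to vehicle treated cultures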; conditions: S. cerevisiae cln2 rad14 strain, hits give high values
Procedure, shortened: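 Yeast carrying cln2 and rad14 alterations (cell cycle control and DNA damage repair) were exposed to compounds. Growth inhibition was measured against vehicle-treated controls.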

[10] = NCI Yeast Anticancer Drug Screen. Data for the bub3 strain (AID 167); conditions: S. cerevisiae bub3 mutant strain, hits give high values
Procedure, shortened: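 Yeast carrying a defined mutation is treated with each compound, and growth is compared with that of vehicle-exposed cells to give inhibition.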

[11] = NCI Yeast Anticancer Drug Screen. Data for the wt2 strain (AID 169);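 note: 0% = growth of vehicle-treated yeast cultures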; conditions: S. cerevisiae wt2 strain growth inhibition, hits give high values
Procedure, shortened: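 Yeast cells were exposed to test compounds, and growth inhibition was measured relative to vehicle-treated controls.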

[12] = NCI Yeast Anticancer Drug Screen. Data for the mlh1 strain (AID 171);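 note: 0% = growth of vehicle-treated control cultures of the same strain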; conditions: S. cerevisiae mlh1 strain growth inhibition, hits give high values
Procedure, shortened: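 Yeast carrying a defined genetic alteration in DNA damage repair or cell cycle control were exposed to test compounds. Growth inhibition was measured relative to vehicle-treated controls.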

[13] = NCI Yeast Anticancer Drug Screen. Data for the sgs1 strain (AID 173);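 note: 0% = growth of vehicle-only control cultures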; conditions: S. cerevisiae sgs1 mutant, hits give high values
Procedure, shortened: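 Yeast mutant strains carrying defined defects in DNA damage repair or cell cycle control were exposed to test compounds. Growth inhibition was scored against vehicle-treated controls.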

[14] = NCI Yeast Anticancer Drug Screen. Data for the mlh1 rad18 strain (AID 175); conditions: S. cerevisiae mlh1 rad18 strain growth inhibition, hits give high values
Procedure, shortened: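 Growth inhibition of the yeast strain was measured after compound exposure and expressed relative to vehicle-treated controls. The strain carries defined defects in DNA damage repair.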

[15] = NCI Yeast Anticancer Drug Screen. Data for the rad18 strain (AID 177); conditions: S. cerevisiae rad18 mutant growth inhibition, hits give high values
Procedure, shortened: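 Yeast carrying a defined DNA damage repair alteration were exposed to compounds. Growth inhibition was expressed relative to vehicle-treated controls.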

[16] = at 5.0 µM (retest, dose inferred, filed as 0.5)
[17] = at 50.0 µM (retest, dose inferred, filed as 5.0)

Measured: growth inhibition

COC(=O)CCC(NC(=S)N/N=C(\C)c1ccccn1)C(=O)OC (stereo not drawn)
active: [1]; at 100.0 µM 90% | [3]; at 100.0 µM 91% | [4]; at 33.0 µM 72% | [4]; [17] 79% | [4]; at 50.0 µM 77.5% | [4]; at 100.0 µM 93% | [5]; [17] 78% | [5]; at 50.0 µM 77.5% | [5]; at 100.0 µM 90% | [6]; at 100.0 µM 92% | [7]; [17] 80% | [7]; at 50.0 µM 82.8% | [8]; at 100.0 µM 88% | [9]; [17] 82% | [9]; at 50.0 µM 83% | [10]; at 33.0 µM 77% | [10]; [17] 84% | [10]; at 50.0 µM 81.3% | [10]; at 100.0 µM 93% | [11]; at 100.0 µM 87% | [12]; at 100.0 µM 92% | [13]; at 100.0 µM 92% | [14]; [17] 79% | [14]; at 50.0 µM 75.5% | [15]; at 33.0 µM 70% | [15]; at 100.0 µM 91%
inactive: [1]; at 1.2 µM -21% | [1]; at 3.7 µM -27% | [1]; at 11.0 µM 1% | [1]; at 33.0 µM 61% | [2]; at 1.2 µM 6% | [2]; at 3.7 µM -5% | [2]; at 11.0 µM 2% | [2]; at 33.0 µM 18% | [2]; at 100.0 µM 34% | [3]; at 1.2 µM 14% | [3]; at 3.7 µM 6% | [3]; at 11.0 µM 28% | [3]; at 33.0 µM 64% | [4]; at 1.2 µM 8% | [4]; at 3.7 µM 3% | [4]; [16] 34% | [4]; at 11.0 µM 26% | [5]; at 1.2 µM -11% | [5]; at 3.7 µM -7% | [5]; [16] 9% | [5]; at 11.0 µM 12% | [5]; at 33.0 µM 57% | [6]; at 1.2 µM 2% | [6]; at 3.7 µM -3% | [6]; at 11.0 µM 21% | [6]; at 33.0 µM 69% | [7]; [16] 7% | [8]; at 1.2 µM 7% | [8]; at 3.7 µM 2% | [8]; at 11.0 µM 18% | [8]; at 33.0 µM 62% | [9]; [16] -5% | [10]; at 1.2 µM 24% | [10]; at 3.7 µM 28% | [10]; [16] 22% | [10]; at 11.0 µM 32% | [11]; at 1.2 µM -37% | [11]; at 3.7 µM -29% | [11]; at 11.0 µM -3% | [11]; at 33.0 µM 51% | [12]; at 1.2 µM 20% | [12]; at 3.7 µM 2% | [12]; at 11.0 µM 23% | [12]; at 33.0 µM 62% | [13]; at 1.2 µM -14% | [13]; at 3.7 µM -15% | [13]; at 11.0 µM 20% | [13]; at 33.0 µM 67% | [14]; [16] -13% | [15]; at 1.2 µM -16% | [15]; at 3.7 µM -27% | [15]; at 11.0 µM 10%
